Test results published in ChEMBL document CHEMBL3988442, “University of Dundee, Small-Polar-MMV Screening Library” (2021).
Out of some 69,000 compounds screened, about 950 (1.4%) showed an effect of 50% or more. The sample holds strong results, similar compounds and a random draw of the others, so the mix is not that of the screen.

system: Mycobacterium tuberculosis; test: Cornell M. t heat shock assay; assay type: functional, organism-based; design: dose or concentration left out as unconfirmed; further: in the data most compounds retested in dose-response had high values

Structure (SMILES)	Percent Effect
O=C(NC[C@]12COC[C@H]1CN(C1CCOCC1)C2)c1ccco1.O=C(O)C(F)(F)F	-7.738%
CCOc1nc2cccnc2n(CC(=O)NCCOC)c1=O	5.103%
CC(C)(C)Nc1c(C2CCCN(C(=O)C3CC3)C2)nc2ccccn12.Cl (stereo unspecified)	-26.51%
COc1cccc(CC(=O)N2CC[C@@H](OC)[C@@H]2Cc2cccnc2)c1.O=C(O)C(F)(F)F	11.27%
c1cnc(-c2nc(CN3CCn4c(nnc4C4CC4)C3)cs2)nc1	18.84%
CCCC(CNc1cc(C(C)C)nc2ccnn12)N(C)C (stereo unspecified)	105.9%
CN(C)[C@@H]1CN(Cc2ccccc2O)C[C@H]1c1cn(C)c2ccccc12.Cl	12.04%
O=C(O)Cn1ccc(=O)c2ccc(Cl)cc21	-0.616%
COc1ccc(CC(=O)N2CCN(c3nccn3C)CC2)cc1.Cl	6.481%
C1CC(CO[C@@H]2CC[C@H]3[C@H]2OCCN3CC2CC2)CCO1.O=C(O)C(F)(F)F	-24.78%
CCC(CNC(=O)c1ccc(=O)[nH]n1)N1CCc2ccccc2C1 (stereo unspecified)	-4.669%
c1cnnc(N2CCCC2CNCc2nc3ccccc3o2)c1 (stereo unspecified)	103.1%
Cc1ccn(-c2ccccc2NCc2cscn2)n1	-34.26%
Cc1ccc2nc(C3CCN(CC4CC4)CC3)nn2c1.O=C(O)C(F)(F)F	-35.41%
COCC1CC2(CCN(Cc3ccncc3)CC2)CN1C(C)C.O=C(O)C(F)(F)F.O=C(O)C(F)(F)F.O=C(O)C(F)(F)F (stereo unspecified)	-9.126%
O=C(O)C(F)(F)F.O=C(O)C(F)(F)F.O=C([C@H]1C[C@H]2OCC[C@H]2N(Cc2cccnc2)C1)N1CCCO1	-0.4009%
CC1CN(C)CCN1C(=O)c1cnc2c(cnn2C2CCCC2)c1 (stereo unspecified)	-19.82%
Cc1cccc(-c2ncc(CNC(C)Cc3ncccc3C)cn2)c1 (stereo unspecified)	1.404%
CCc1ccc2c(C3CN(C(C)=O)C3)ncn2c1	-5.457%
COc1ccc(F)c(CN2CCCC3(CCN(S(C)(=O)=O)C3)C2)c1 (stereo unspecified)	-18.53%
Cc1nc2c(c(N3CCN(c4ncccc4C(N)=O)CC3)n1)CCNC2	6.854%
CCOCCCNC(=O)c1cn(C(C)(C)C)c2ncccc12	48.73%
CC(C)Cn1ccnc1CNC(=O)NC(C)(C)c1nccs1	-19.09%

Structure (SMILES)	Percent Effect
O=C(O)C(F)(F)F.O=C1NCCN(CC2CC2)C12CCN(Cc1ccccc1)CC2	-29.41%
O=C(c1c[nH]c2ccccc2c1=O)N1CCSCC1	105.4%
CC(C)(C)c1cc(CN2C[C@@H]3CC[C@H](C2)N(Cc2ccccn2)C3)n[nH]1	82.46%
CNC(=O)CNCc1c[nH]nc1-c1cc2ccccc2o1.Cl	4.817%
CCc1cc(C(=O)N2CCCC(Cc3ccc(NC)nn3)C2)on1 (stereo unspecified)	-39.14%
CN(Cc1coc(-c2ccccc2)n1)CC1CCCN1c1cccnn1 (stereo unspecified)	7.112%
Cc1nc(C)c2c(n1)CCN(Cc1ccco1)CC2	1.706%
O=C(O)C(F)(F)F.O=C(O)C(F)(F)F.O=C1CO[C@@H]2CN(Cc3ccsc3)C[C@H]2N1Cc1ccncc1	1.203%
O=C(Nc1ccc(N2CCCC2)nc1)N1CCc2ccccc2C1	58.68%
CNC(=O)COC1COC2(CCN(Cc3ccncc3F)CC2)C1.O=C(O)C(F)(F)F (stereo unspecified)	44.76%
CN(C(=O)C1CCCCC1)[C@@H]1CCC[C@@H](N2CCOCC2)[C@@H]1O	-6.532%
CN(C)CCN1C(=O)CCCC12CCCN(Cc1cccs1)C2.O=C(O)C(F)(F)F.O=C(O)C(F)(F)F (stereo unspecified)	-7.663%
O=C(CCc1ccco1)Nc1cc(C(F)(F)F)c[nH]c1=O	-7.508%
CC(=O)N1CCO[C@@H]2CN(S(=O)(=O)c3cccnc3)C[C@@H]2C1.O=C(O)C(F)(F)F	22.17%
CC(C)Oc1ccc(CN2CCC(Cc3nnc(CO)n3C)CC2)cc1	-21.53%
O=S(=O)(NCCNc1cc(-n2cccc2)ncn1)c1cccs1	9.38%
CCOc1ccc2nc(CN3CCOC(CN)C3)ccc2c1 (stereo unspecified)	16.64%
O=C(COc1ccccc1)N1C[C@@H]2COC[C@]2(COc2cccnc2)C1.O=C(O)C(F)(F)F	12.4%
CN1CCc2cc(C(=O)N(C)C)c(NCC3CC3)nc2CC1.O=C(O)C(F)(F)F.O=C(O)C(F)(F)F	-30.07%
Cc1cnn(CC2CCCN2Cc2nccn2C)c1 (stereo unspecified)	15.87%
CC(C)c1nc2c(n1C)CCN(Cc1nc(-c3ccsc3)no1)C2	103.5%
Cl.O=C(C1CC1)N1CCOC2(CCNCC2)C1	27.3%
CCCn1cc(-c2cc(-c3c[nH]cn3)c(C#N)c(N)n2)c(C)n1	15.71%

Structure (SMILES)	Percent Effect
O=C(CCc1n[nH]c2c1CCCC2)N1C[C@@H]2CC[C@H](C1)N(CC1CC1)C2	90.59%
Cn1cccc1CN1CCc2c(nc(-c3ccccn3)[nH]c2=O)C1	73.71%
COCCN1CCc2c(c(COc3cccnc3)nn2C)C1.O=C(O)C(F)(F)F.O=C(O)C(F)(F)F	5.842%
CC(C(N)=O)N(C)CCCc1cc(-c2ccc(F)cc2)n(C)n1 (stereo unspecified)	22.06%
N#Cc1cccnc1NCc1ccc(S(=O)(=O)NC2CC2)cc1	26.85%
COCCN1CCOCC12CCN(C(=O)c1ccoc1)CC2.O=C(O)C(F)(F)F	-24.79%
CCCc1cc(=O)n(CC(=O)NCCOC)c(-n2nc(C)cc2C)n1	103.9%
Cc1ccc(Cl)cc1N1CCC(CNC(=O)CC(F)(F)F)C1 (stereo unspecified)	28.09%
O=C(c1ccc2[nH]ccc2c1)N1CCn2cnc(COCC3CC3)c2C1	54.29%
CNC(=O)C1Cn2ccnc2C2(CCN(Cc3cccc(C)n3)CC2)O1.O=C(O)C(F)(F)F (stereo unspecified)	-1.384%
CN(C)CC1CN(Cc2cccc(C#N)c2)Cc2nccn2C1.O=C(O)C(F)(F)F.O=C(O)C(F)(F)F (stereo unspecified)	-5.749%
CSCC(C)C(=O)NCc1c(C)nc2cc(=O)[nH]n2c1C (stereo unspecified)	9.376%
COc1ccc(-c2cnc3c(c2)CN(C2CC2)C(=O)CCN3)cc1	36.55%
Cc1cccc(CN2C[C@@H]3COC[C@]3(COCC(=O)N(C)C)C2)n1.O=C(O)C(F)(F)F.O=C(O)C(F)(F)F	-9.127%
C/N=C1/c2cc3cc(OC)ccc3n2CCN1Cc1ccccc1.Cl	-17.35%
Cc1cc(CN2CC[C@H]3C[C@H](C(=O)N4CCC(C)CC4)O[C@H]3C2)no1.O=C(O)C(F)(F)F	-0.569%
FC(F)(F)c1ccc(-c2noc3c2CN(CC2CCCO2)CC3)cc1 (stereo unspecified)	46.47%
COc1ccc(-c2nc(CNC(C)Cn3cccn3)cs2)cc1 (stereo unspecified)	58.05%
Nc1ncc2c(n1)CN(C1CCCC1)C2=O	101.8%
Cc1nc2c(c(NCc3nc4ccccc4s3)n1)CCNCC2	105.4%
CS(=O)(=O)N1C[C@@H]2CC[C@H](C1)N(C(=O)CCc1n[nH]c3c1CCCC3)C2	3.499%
O=C(O)C(F)(F)F.O=C(c1cc[nH]n1)N1CCc2onc(COc3cccnc3)c2C1	4.696%
Fc1ccc(N2CCCN(c3ccc(Cn4ccnc4)cn3)CC2)cc1	107.2%

Structure (SMILES)	Percent Effect
Cc1cccc(CNC(Cc2ccsc2)c2nccs2)n1 (stereo unspecified)	101.9%
O=c1[nH]c(CCN2CCCC2Cn2cncn2)nc2ccccc12 (stereo unspecified)	48.51%
COC[C@@H]1CCC[C@@]12CN(Cc1ccc(C)s1)CCO2.O=C(O)C(F)(F)F	-18.91%
Cn1cc(-c2csc(N3CCCCCC3)n2)cn1	70.2%
O=C(CCn1c(=O)oc2ccccc21)NCC(O)c1ccccc1 (stereo unspecified)	71.18%
Cl.c1cnc(Nc2cc(CCC3CCCNC3)ccn2)cn1 (stereo unspecified)	5.615%
Cc1nn(C)c(Cl)c1C1CCCN1C(=O)c1ccc(C(N)=O)cn1 (stereo unspecified)	-15.15%
Cc1ccc(C(=O)N2CCC3(CCCN(c4ncc(F)cn4)C3)C2)cn1.O=C(O)C(F)(F)F (stereo unspecified)	10.32%
CCCc1nc(N2CCCCC2)c2c(n1)c(C)nn2CC	-7.298%
O=C(CCC1CCCC1)N1CCC(c2ncc3c(n2)CCNC3)CC1	14.08%
CCC(C)NC(=O)Cn1ccc2c(C)nn(CC)c2c1=O (stereo unspecified)	-10.24%
CC1CCN(C(=O)[C@@H]2C[C@@H]3CCN(Cc4nccs4)C[C@H]3O2)CC1.O=C(O)C(F)(F)F	11.99%
Cc1ccnc(NC(=O)C2(n3cnnn3)CCCCC2)c1	-14.84%
O=C(c1c[nH]c(=O)c(Cl)c1)N1C[C@@H]2CC[C@H](C1)N(CC1CCC1)C2	-23.49%
CC(C)N(C(=O)Cn1c(-c2ccco2)cc2cccnc21)C(C)C.Cl	22.85%
COc1cccc(CNC(Cc2cccs2)c2nc(C)c(C)s2)c1OC.Cl (stereo unspecified)	-9.078%
CCC(=O)N1CCC2(CC1)c1nc[nH]c1CCN2S(C)(=O)=O	-7.001%
Cn1cccc1C(=O)N1CCC2(CCN2c2ncccn2)C1.O=C(O)C(F)(F)F (stereo unspecified)	8.832%
Cc1ccc2c(c1)C(NCc1ncnn1C)CC2 (stereo unspecified)	-20.52%
Cn1nc(CN2CCCCC2)c2c1CN(C(=O)c1cccc(C#N)c1)C2.O=C(O)C(F)(F)F	-14.41%
CN(CC(=O)NC(Cc1ccsc1)c1cccnc1)Cc1ccccn1.Cl (stereo unspecified)	-24.9%
Cc1noc(C)c1CN1CC[C@H]2[C@H]1CCN2CC1CCOCC1.O=C(O)C(F)(F)F.O=C(O)C(F)(F)F	-9.429%
